“And” between values parts separate entries of the source, which are not always exact repeats. Identical values can stand only once. Some compounds were tested as several samples or in several runs, with calls that do not always agree. The source made the active and inactive calls. The calls were made as follows: active = hit-call score of the fitted dose curve at least 0.9, where 1 is the maximum; inactive = score below 0.9.

Read-out in test [1]: Interleukin-8 (IL8), CXCL8 (gene 3576)
The test is described as follows: BSK_CASM3C_IL8: BioMAP Diversity Plus: CASM3C Assay for Interleukin-8 (IL8) Biomarker Activity (AID 2283042).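 Also: IL-8 protein level quantified by ELISA.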 The note with it: primary human coronary artery smooth muscle cells; actives raise or lower the signal.

Read-out in test [2]: Human Leukocyte Antigen - DR isotype (HLADR), HLA-DRA (gene 3122)
The test is described as follows: BSK_CASM3C_HLADR: BioMAP Diversity Plus: CASM3C Assay for Human Leukocyte Antigen - DR isotype (HLADR) Biomarker Activity (AID 2283043).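 Also: cell-surface HLA-DR protein level quantified by ELISA.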 The note with it: primary human coronary artery smooth muscle cells; actives raise or lower the signal.

Read-out in test [3]: Macrophage colony-stimulating factor (MCSF), CSF1 (gene 1435)
The test is described as follows: BSK_CASM3C_MCSF: BioMAP Diversity Plus: CASM3C Assay for Macrophage colony-stimulating factor (MCSF) Biomarker Activity (AID 2283044).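 Also: M-CSF protein amount quantified by ELISA after 24 h exposure.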 The note with it: primary human coronary artery smooth muscle cells; actives raise or lower the signal.

Read-out in test [4]: Low-density lipoprotein receptor (LDLR), LDLR (gene 3949)
The test is described as follows: BSK_CASM3C_LDLR: BioMAP Diversity Plus: CASM3C Assay for Low-density lipoprotein receptor (LDLR) Biomarker Activity (AID 2283045).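 Also: LDLR protein level on the cell surface quantified by ELISA.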 To be noted: primary human coronary artery smooth muscle cells; actives raise or lower the signal.

Read-out in test [5]: Monocyte Chemoattractant Protein-1 (MCP1), CCL2 (gene 6347)
The test is described as follows: BSK_CASM3C_MCP1: BioMAP Diversity Plus: CASM3C Assay for Monocyte Chemoattractant Protein-1 (MCP1) Biomarker Activity (AID 2283046).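 Also: MCP-1 level quantified by ELISA 24 h after dosing.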 To be noted: primary human coronary artery smooth muscle cells; actives raise or lower the signal.

Test [6] is described as follows: BSK_CASM3C_Proliferation: Cell Proliferation Assessment in the BioMAP Diversity Plus: CASM3C Assay (AID 2283047).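 Also: sulforhodamine B total protein stain as relative cell number at 560 nm; sub-confluent cells exposed 48 h before staining; fitted both ways against DMSO so gain or loss of cell number.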 To be noted: primary human coronary artery smooth muscle cells.
Read-out in test [7]: Monokine induced gamma interferon (MIG), CXCL9 (gene 4283)
The test is described as follows: BSK_CASM3C_MIG: BioMAP Diversity Plus: CASM3C Assay for Monokine induced gamma interferon (MIG) Biomarker Activity (AID 2283048).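 Also: MIG protein level measured by ELISA.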 To be noted: primary human coronary artery smooth muscle cells; actives raise or lower the signal.

Read-out in test [8]: serum amyloid A (SAA), SAA1 (gene 6288)
The test is described as follows: BSK_CASM3C_SAA: BioMAP Diversity Plus: CASM3C Assay for serum amyloid A (SAA) Biomarker Activity (AID 2283049).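 Also: SAA protein level quantified by ELISA.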 The note with it: primary human coronary artery smooth muscle cells; actives raise or lower the signal.

A short description of test [9]: BSK_CASM3C_SRB: Viability Assessment in the BioMAP Diversity Plus: CASM3C Assay (AID 2283050).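 Also: cells exposed to compound for 24 h.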 The note with it: primary human coronary artery smooth muscle cells.
Read-out in test [10]: Thrombomodulin, THBD (gene 7056)
The test is described as follows: BSK_CASM3C_Thrombomodulin: BioMAP Diversity Plus: CASM3C Assay for Thrombomodulin Biomarker Activity (AID 2283051).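 Also: thrombomodulin protein level measured by ELISA 24 h after dosing.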 The note with it: primary human coronary artery smooth muscle cells; actives raise or lower the signal.

Read-out in test [11]: Tissue Factor, F3 (gene 2152)
The test is described as follows: BSK_CASM3C_TissueFactor: BioMAP Diversity Plus: CASM3C Assay for Tissue Factor Biomarker Activity (AID 2283052).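 Also: cell surface tissue factor protein level read by ELISA.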 The note with it: primary human coronary artery smooth muscle cells; actives raise or lower the signal.

Read-out in test [12]: Interferon-gamma inducible Protein 10 (IP10), CXCL10 (gene 3627)
The test is described as follows: BSK_hDFCGF_IP10: BioMAP Diversity Plus: hDFCGF Assay for Interferon-gamma inducible Protein 10 (IP10) Biomarker Activity (AID 2283053). The note with it: primary human foreskin fibroblasts; actives raise or lower the signal. An outline of the steps: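 Primary human foreskin fibroblasts exposed to chemicals for 24 h. IP-10 measured by ELISA; changes fitted bidirectionally against DMSO baseline.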

Read-out in test [13]: Urokinase-type plasminogen activator receptor (uPAR), PLAUR (gene 5329)
The test is described as follows: BSK_CASM3C_uPAR: BioMAP Diversity Plus: CASM3C Assay for Urokinase-type plasminogen activator receptor (uPAR) Biomarker Activity (AID 2283054).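 Also: cell-surface uPAR protein level quantified by ELISA.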 To be noted: primary human coronary artery smooth muscle cells; actives raise or lower the signal.

Read-out in test [14]: Vascular cell adhesion molecule 1 (VCAM1), VCAM1 (gene 7412)
The test is described as follows: BSK_CASM3C_VCAM1: BioMAP Diversity Plus: CASM3C Assay for Vascular cell adhesion molecule 1 (VCAM1) Biomarker Activity (AID 2283055).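 Also: VCAM-1 protein level quantified by ELISA on the cells.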 The note with it: primary human coronary artery smooth muscle cells; actives raise or lower the signal.

Read-out in test [15]: Collagen III, COL3A1 (gene 1281)
The test is described as follows: BSK_hDFCGF_CollagenIII: BioMAP Diversity Plus: hDFCGF Assay for Collagen III Biomarker Activity (AID 2283056). To be noted: primary human foreskin fibroblasts; actives raise or lower the signal. The gist of the method:
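hDFCGF primary human dermal fibroblasts; 24 h chemical exposure; collagen III by ELISA; bidirectional curve fit vs DMSO baseline (gain or loss of signal).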

Read-out in test [16]: Epidermal growth factor receptor (EGFR), EGFR (gene 1956)
The test is described as follows: BSK_hDFCGF_EGFR: BioMAP Diversity Plus: hDFCGF Assay for Epidermal growth factor receptor (EGFR) Biomarker Activity (AID 2283057). The note with it: primary human foreskin fibroblasts; actives raise or lower the signal. The gist of the method: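 Primary human foreskin fibroblasts (hDFCGF system), sampled 24 h after dosing; EGFR quantified by ELISA. Bidirectional fit relative to DMSO baseline; SRB total-protein staining in parallel cultures for cytotoxicity.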

The nature of test [17]: BSK_hDFCGF_Proliferation: Cell Proliferation Assessment in the BioMAP Diversity Plus: hDFCGF Assay (AID 2283059).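 Also: curves fitted for both rise and fall of signal versus DMSO baseline.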 The note with it: primary human foreskin fibroblasts. An outline of the steps: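 Sub-confluent human foreskin fibroblast cultures receive test chemical […]. Relative cell number is quantified by sulforhodamine B staining (0.1%, after 10% TCA fixation) at 560 nm, with bidirectional fitting referenced to DMSO.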

Read-out in test [18]: Macrophage colony-stimulating factor (MCSF), CSF1 (gene 1435)
The test is described as follows: BSK_hDFCGF_MCSF: BioMAP Diversity Plus: hDFCGF Assay for Macrophage colony-stimulating factor (MCSF) Biomarker Activity (AID 2283060). To be noted: primary human foreskin fibroblasts; actives raise or lower the signal. The gist of the method: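 ELISA read-out of M-CSF in human dermal foreskin fibroblast cultures, 24 h after chemical dosing; gain or loss of signal fitted bidirectionally relative to DMSO baseline.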

Read-out in test [19]: Interleukin-8 (IL8), CXCL8 (gene 3576)
The test is described as follows: BSK_hDFCGF_IL8: BioMAP Diversity Plus: hDFCGF Assay for Interleukin-8 (IL8) Biomarker Activity (AID 2283058). To be noted: primary human foreskin fibroblasts; actives raise or lower the signal. The gist of the method: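 ELISA read-out of IL-8 from primary human foreskin fibroblast cultures taken 24 h after dosing; values are bidirectional fits relative to DMSO vehicle.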

By AC50 is commonly meant the concentration giving half of the maximal activity seen. Consider `C[C@@H]1C[C@H]2[C@@H]3CCC4=CC(=O)C=C[C@]4(C)[C@@]3(F)[C@@H](O)C[C@]2(C)[C@@]1(O)C(=O)COP(=O)(O)O`, for which the concentration at half-maximal activity (AC50) in test [1] was 176 nM (active) and 1.04 µM (active) and 101 nM (active); in test [3], 29.4 nM (active) and 113 nM (active) and 217 nM (active); in test [5] it was 141 nM (active) and 1.58 µM (active) and 720 nM (active); in test [6], 0.163 µM (active); in test [8], 54.4 nM (active) and 105 nM (active) and 155 nM (active); in test [10], 29.4 nM (active) and 100 nM (active). Further, the concentration at half-maximal activity (AC50) in test [11] was 122 nM (active) and 674 nM (active); in test [12], 696 nM (active) and 895 nM (active); in [14] it was 0.1 µM (active); in test [17], 30.3 µM (active); in test [18], 615 nM (active) and 730 nM (active). Besides, the result in [2], in test [4], in [6], in test [7], in test [9] and in test [10] was inactive. In addition, the result in test [11], in [12], in [13], in test [14], in [15] and in test [16] was inactive. Besides, the result in [17] and in test [18] was inactive.
As for `Cc1oc(-c2ccccc2)nc1CCOc1ccc(C[C@H](Nc2ccccc2C(=O)c2ccccc2)C(=O)O)cc1`, the outcome in [1], in test [7], in [8], in test [10] and in test [11] was inactive. In addition, the half-maximal activity concentration (AC50) in test [2] was 34.6 µM (active); in test [3], 30.8 µM (active); in test [4], 4.87 µM (active); in test [5], 32.4 µM (active); in test [6], 31.8 µM (active); in test [9], 32.3 µM (active). For the same molecule, the concentration at half-maximal activity (AC50) was 3.35 µM (active) in test [12]; 31.2 µM (active) in test [13]; 32.8 µM (active) in test [14]; 3.34 µM (active) in [15]; 1.85 µM (active) in test [16]; 1.81 µM (active) in test [17]. In addition, in test [18], the AC50 is 3.14 µM (active).
In the case of `CCCOc1sc(C(=O)N2CCC(c3cc(CN)ccc3F)CC2)c(C)c1Br`, the AC50 is 15.4 µM (active) in [1]; 4.87 µM (active) in test [2]; 9.62 µM (active) in [3]; 27.1 µM (active) in test [4]; 17.5 µM (active) in test [5]; 7.94 µM (active) in [6]. For the same molecule, the AC50 in [7] is 27.8 µM (active); in test [8], 11.9 µM (active); in test [9] it was 12.9 µM (active); in [10], 32.6 µM (active); in test [11] it was 10.8 µM (active); in [12], 10.4 µM (active). Besides, the concentration at half-maximal activity (AC50) in [13] was 8.94 µM (active); in test [14] it was 18.6 µM (active); in test [15], 7.98 µM (active); in test [16] it was 5.12 µM (active); in test [19], 7.73 µM (active); in [17], 3.1 µM (active). In addition, in test [18], the half-maximal activity concentration (AC50) is 6.92 µM (active).
Consider `OCCC(F)(F)C(F)(F)C(F)(F)C(F)(F)C(F)(F)C(F)(F)F`, for which the result in [1], in test [2], in test [3], in test [4], in test [5] and in test [6] was inactive. Moreover, the outcome in test [7], in test [8], in test [9], in [10], in [11] and in [12] was inactive. In addition, the result in test [13], in test [14], in test [15], in test [16], in [19] and in test [17] was inactive. Further, the outcome in [18] was inactive. Also, the AC50 in test [6] was 44.3 µM (active); in test [12] it was 52.6 µM (active); in test [15], 46.3 µM (active); in test [19], 46.4 µM (active) and 57.9 µM (active); in test [17] it was 48.3 µM (active) and 47.4 µM (active); in [18], 54.2 µM (active).
Turning to `COc1ccc([N+](=O)[O-])cc1N`, the result in test [1], in test [2], in [3], in [4], in test [5] and in test [6] was inactive. In addition, the result in test [7], in [8], in [9], in test [10], in test [11] and in test [12] was inactive. Besides, the outcome in test [13], in test [14], in test [15], in test [16], in test [17] and in test [18] was inactive.

For the origin of these results see PubChem BioAssay (EPA / NIEHS).
